Screening results deposited in PubChem by National Center for Advancing Translational Sciences (NCATS).
This is a sample that favours compounds with a hit; in the whole collection about 2.4% have one here.
D2 PAM-1: Beta-Arrestin HTS for Positive Allosteric Modulators of the Human D2 Dopamine Receptor: Potentiators; D(2) dopamine receptor (Homo sapiens), P14416; DiscoveRx D2 beta-arrestin cells, luminescence, 90 min; 100% = 57 uM dopamine signal; actives 0.23% (n = 360,000); potentiation, % (test concentration not listed); AID 624464, 2012; in the data active = potentiation above about 50%; inconclusive = mostly about 30% to 49%
Target sequence (P14416 whole entry, looked up): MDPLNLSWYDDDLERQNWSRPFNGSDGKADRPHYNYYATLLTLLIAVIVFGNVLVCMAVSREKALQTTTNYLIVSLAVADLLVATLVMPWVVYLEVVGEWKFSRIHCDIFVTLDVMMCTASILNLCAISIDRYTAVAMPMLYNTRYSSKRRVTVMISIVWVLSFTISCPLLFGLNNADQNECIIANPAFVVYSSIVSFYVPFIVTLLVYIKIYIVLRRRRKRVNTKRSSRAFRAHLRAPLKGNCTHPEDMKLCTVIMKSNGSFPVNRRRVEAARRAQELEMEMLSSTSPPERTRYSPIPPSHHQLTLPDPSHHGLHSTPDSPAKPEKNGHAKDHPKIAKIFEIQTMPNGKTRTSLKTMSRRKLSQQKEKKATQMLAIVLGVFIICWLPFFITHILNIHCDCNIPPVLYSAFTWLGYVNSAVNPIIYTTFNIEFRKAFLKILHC
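D2 cells co-treated with compound plus 50 nM dopamine (EC20) for 90 min at 37 deg C to detect potentiation. Beta-arrestin recruitment was read as enzyme-fragment luminescence after 1 h at ambient temperature. Full response was set by 57 uM dopamine.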
D2 ag-1: Beta-Arrestin HTS for Positive Allosteric Modulators of the Human D2 Dopamine Receptor: Agonists; DiscoveRx PathHunter D2 beta-arrestin, luminescence, 90 min; 100% = 57 uM dopamine signal; activation, % (test concentration not listed); D(2) dopamine receptor (Homo sapiens), P14416; AID 624465, 2012; actives 0.084% (n = 360,000); in the data active = activation above about 40%; inconclusive = between about 15% and that limit
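Agonist mode: compounds alone added to overnight-plated D2 PathHunter cells for 90 min at 37 C, with 57 uM final dopamine (EC100) defining full response. Beta-arrestin recruitment detected by chemiluminescent reagent, read after 1 h at ambient temperature.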
D2 ag-2: HTS Assay for Allosteric Agonists of the Human D2 Dopamine Receptor: Primary Screen for Agonists | D(2) dopamine receptor (Homo sapiens), P14416 | HEK293 T-REx D2 cells, calcium flux agonist mode | activation, % at 2 µM | actives 0.53% (n = 340,000);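 active = activation over 3 SD above normal in the single-dose calcium agonist read, cut at about 30% in these data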; note: 0% is about no effect
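Tetracycline-induced HEK293 Trex cells with D2 receptor force-coupled to calcium signaling, plated overnight at 30 C and loaded with no-wash calcium dye. Calcium flux read kinetically for 180 s after compound addition; responses flag agonists.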
D2 antagonist: HTS Assay for Allosteric Antagonists of the Human D2 Dopamine Receptor: Primary Screen for Antagonists | inhibition, % at 10 µM | HEK293 TREx D2 cells, calcium flux, dopamine EC80 | actives 2% (n = 340,000) | D(2) dopamine receptor (Homo sapiens), P14416; in the data active = inhibition above about 30%; inactive = below that, where a call was filed; note: 0% is about no effect
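Calcium flux kinetic readout in an inducible HEK293 TREx D2 line plated overnight at 30 C. After 180 s compound exposure, an EC80 dopamine challenge follows with another 180 s kinetic read to detect antagonism.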
D2 PAM-2: HTS Assay for Positive Allosteric Modulators of the Human D2 Dopamine Receptor: Primary Screen for Potentiators; D(2) dopamine receptor (Homo sapiens), P14416; HEK293 T-REx D2, calcium flux, EC20 dopamine potentiation; potentiation, % at 10 µM; actives 0.34% (n = 340,000);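 active = potentiation over 3 SD above the plate norm, cut at about 30% in these data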; note: 0% is about no effect
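Tetracycline-induced HEK293 T-REx cells force-coupled to calcium signalling expressed D2; compounds were pin-added after a 10 s baseline, read kinetically 180 s, then an EC20 dopamine challenge followed with a further 180 s calcium read.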
An asterisk follows results filed as active; ? = inconclusive; / = no result given; ! = not confirmed by another sample.

SMILES	D2 PAM-1	D2 ag-1	D2 ag-2	D2 antagonist	D2 PAM-2
COc1ccc(C(CNC(=O)c2ccc(NS(=O)(=O)c3ccc4c(c3)OCCO4)cc2)N(C)C)cc1 (stereo unspecified)	-40.3	-4.3	-0.3	31.0*	-13.5
CCOC(=O)c1ccccc1NC(=O)NCc1cccn1Cc1ccc(F)cc1	/	/	/	/	1.5
O=C(NCCc1ccc(Cl)cc1)C1CCN(S(=O)(=O)c2cccs2)CC1	-4.6	-3.4	0.2	16.3	-4.0
COc1ccc(-n2c(Cc3cc(=O)[nH]c(=O)[nH]3)nnc2SCC(=O)Nc2cc(C(F)(F)F)ccc2Cl)cc1	-14.6	-3.3	-0.5	40.8*	-20.0
CCCCn1c(SCC(=O)c2cc(OC)ccc2OC)nc2cc(S(N)(=O)=O)ccc21	9.3	-1.2	0.2	-20.4	7.6
CC1OC(O[C@H]2CC[C@]3(C)C4C=C[C@]56OC[C@@]7(CC[C@@H](C)[C@H](C)C75)[C@H](O)C[C@@]6(C)[C@]4(C)CC[C@H]3C2(C)C)C(OC2OC(CO)C(O)C(O)C2OC2OCC(O)C(O)C2O)C(O)C1O (stereo partly specified)	/	/	43.0*	35.1*	-14.1
CC(C)c1ccc(-c2nnc3n(CCc4ccccc4)c(=O)c4ccccc4n23)cc1	/	/	0.9	/	7.0
CCCn1cnc2c(oc3ccccc32)c1=O	-3.0	-3.0	0.4	-2.8	2.5
O=c1c2ccccc2nc(-c2ccc([N+](=O)[O-])cc2)n1O	-6.7	2.4	-0.2	4.2	31.1*
O=C1N/C(=N/Nc2ccccc2)S/C1=C\c1ccccc1	54.6*	9.3	0.4	4.8	-4.3
CCCCc1nc(NCCO)c(C#N)c2c1CCCC2	-11.7	-4.8	2.1	48.2*	-4.0
COc1ccc(C)cc1N(C)C(=O)c1sc2nc3n(c(=O)c2c1C)CCCCC3	/	/	5.3	/	1.5
CC1Sc2ccc(S(=O)(=O)N3CCC(C(=O)Nc4cccc(Cl)c4)CC3)cc2NC1=O (stereo unspecified)	-37.3	2.5	0.8	69.5*	-22.0
CCN1CCN(CCCNC(=O)CCc2nc(-c3ccc(OC)cc3)no2)CC1	-2.4	-2.5	0.6	-9.9	-14.6
COc1ccccc1N1CCN(C(=O)C2CCN(S(=O)(=O)c3cn(C)cn3)CC2)CC1	/	/	0.8	/	0.4
CCOC(=O)c1c(C)[nH]c(C)c1S(=O)(=O)N(C)CC(=O)NCc1ccc(Cl)cc1	/	/	-1.6	/	9.8
Nc1ccc(C#Cc2ccc3c(=O)c4ccccc4oc3c2)cc1	-8.6	-2.4	2.5	41.3*	-6.2
COc1ccc(CCNC(=O)Cn2c(=O)c3cccn3c3ccc(F)cc32)c(OC)c1	/	/	-0.1	/	12.6
O=C(O)c1cccc(-n2cnc3cccnc32)c1	/	/	-0.6	/	-7.9
COC(=O)c1ccc(NC(=O)Cc2coc3cc(C)ccc23)cc1	/	/	-0.2	/	-25.0
Cc1c(C(C)NC(=O)Nc2ccc(F)cc2F)cnn1C (stereo unspecified)	-24.1	-3.4	-0.8	38.2*	-13.4
CC1CCN(CC(=O)NC2CCCCC2)CC1	-3.1	0.9	33.6*	16.3	-13.3
COc1ccc(Cc2nnc(SCC(=O)N(C)c3ccccc3)o2)cc1	-3.0	4.1	-0.8	66.0*	1.6
Cc1ccc(NC(=O)Cn2c(=O)n(CCCCC(=O)NCc3ccc4c(c3)OCO4)c(=O)c3ccccc32)cc1	/	/	0.7	/	/
Cc1ccc(-n2c(SCC(N)=O)nc3c([nH]c4ccccc43)c2=O)cc1	-7.5	-5.5	0.0	-3.4	32.4*!
SMILES	D2 PAM-1	D2 ag-1	D2 ag-2	D2 antagonist	D2 PAM-2
Cc1cc(=O)n2nc(N3CCCC(C(=O)NCc4ccco4)C3)sc2n1 (stereo unspecified)	-6.3	1.0	0.6	36.3*	-6.6
Cc1cc(C)c2c(n1)nn1c(C)c(CCC(=O)NCc3ccccc3Cl)c(C)nc21	/	/	-1.2	/	2.3
Cc1ccc(C)c(S(=O)(=O)N2CCN(C(C(=O)Nc3ccc(F)cc3)c3ccccc3)CC2)c1 (stereo unspecified)	-12.5	-1.1	0.3	-8.0	-4.2
CC(C)[C@H](CO)Nc1nc(Nc2ccc(Cl)c(C(=O)O)c2)c2ncn(C(C)C)c2n1	-4.9	-1.9	0.0	38.8*	-4.0
Cc1nn(CCC(=O)Nc2ccc(Cl)cc2)c(C)c1S(=O)(=O)N1CCCCC1	/	/	1.6	/	-21.9
O=C(NCC(c1cccs1)S(=O)(=O)c1cccs1)c1cccc(F)c1 (stereo unspecified)	/	/	-0.5	/	19.7
COC(=O)c1cc(NC2(c3ccccc3)C(=O)c3ccccc3C2=O)cc(C(=O)OC)c1	/	/	0.1	/	23.8
COc1ccc(N2C(=O)CSC2c2cccc(OC)c2OC)cc1 (stereo unspecified)	-7.6	-2.8	0.3	50.7*	-0.3
Cn1c(-c2ccc(CN3CCCCC3)o2)nc2ccccc21	-42.4	-4.7	-0.3	33.8*	-21.1
Cc1cc(C)cc(NC(=O)C2CCCN(c3ncccn3)C2)c1 (stereo unspecified)	1.4	3.5	-0.9	50.1*	-7.6
Cc1[nH]oc(=O)c1N=Nc1ccccc1	57.2*	14.7	-0.4	-6.9	4.2
CCOc1ccccc1-c1noc(CSc2nnc(-c3ccccc3)n2-c2cccc(C)c2)n1	/	/	-0.1	/	-6.5
C=CCNCCOc1c(C)cc(C)cc1Cl	-28.7	-1.1	-0.3	31.6*	-22.4
COc1ccc(-c2cc(C(=O)NCc3ccc(Cl)cc3)no2)cc1OC	-0.2	2.4	0.0	-7.5	-7.1
Cc1ccccc1N1C(=O)CC(Nc2ccc3c(c2)OCO3)C1=O (stereo unspecified)	-3.6	-5.5	-0.6	31.4*	-2.5
Cc1cccc(C)c1NC(=O)N1C2CCCC1CC(NC(=O)C(C)(C)C)C2 (stereo unspecified)	-6.1	0.1	0.2	37.5*	13.9
CN(c1nnc(NC(=O)Nc2ccc(Br)cc2)s1)C1CCCCC1	/	/	0.2	/	0.3
O=C(Nc1cc(C(F)(F)F)ccc1N1CCOCC1)c1cncc(Br)c1	-2.7	-0.4	-0.1	30.9*	-5.7
Cc1ccccc1NC(=O)Cc1nc(COC(=O)CCc2ccccc2)cs1	-0.4	-2.1	-0.7	15.1	3.9
O=C1CSC(c2cccc([N+](=O)[O-])c2)N1Cc1ccccc1 (stereo unspecified)	-2.9	7.3	-0.6	30.3*	-9.8
CC1CCCCN1S(=O)(=O)c1ccc(C(=O)Nc2sccc2C(N)=O)cc1 (stereo unspecified)	-2.1	3.5	0.5	31.4*	-15.8
CC1O[C@@H](OC2C(COC3OC(CO)C(O)[C@H](O)C3O)OC(OC3CC[C@]4(C)C(CC[C@@]5(C)[C@@H]4CC=C4[C@@H]6CC(C)(C)CC[C@]6(CO)C(O)C[C@]45C)C3(C)C)C(O)C2O)C(O)C(O)C1O (stereo partly specified)	-52.2	-0.1	/	/	/
